Data published in paper PMC6602471.
Over roughly 1,300 sequences, “log fluorescence intensity” has its median near 8.3; the highest 2% begin near 12. The sample holds the highest values, similar sequences and a random draw of the others, so the mix is not that of the screen.

These sequences were tested against T1, ETS1 (Homo sapiens, UniProt P14921 1-441) (assay: custom PBM; custom protein-binding microarray; buffer, salt, pH and temperature not stated; high values mean tight binding). Conditions: dsDNA, one strand shown.
T1 sequence: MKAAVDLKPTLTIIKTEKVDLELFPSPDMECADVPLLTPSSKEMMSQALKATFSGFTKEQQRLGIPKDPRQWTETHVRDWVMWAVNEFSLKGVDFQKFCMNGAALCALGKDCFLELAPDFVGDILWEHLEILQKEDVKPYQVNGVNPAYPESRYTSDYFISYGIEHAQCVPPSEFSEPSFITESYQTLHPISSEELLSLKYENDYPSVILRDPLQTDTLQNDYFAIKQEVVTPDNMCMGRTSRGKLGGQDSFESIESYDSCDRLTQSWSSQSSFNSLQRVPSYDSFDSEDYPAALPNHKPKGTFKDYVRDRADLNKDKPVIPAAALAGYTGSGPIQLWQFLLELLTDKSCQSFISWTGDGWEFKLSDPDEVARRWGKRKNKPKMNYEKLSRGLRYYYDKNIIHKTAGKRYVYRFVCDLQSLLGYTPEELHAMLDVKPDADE
With “TAAAGGGAAGACGATTGTGGTAGTTCCGGGTATTAAGTCTTGATTCGCTTGACGCTGCTG” the binding signal was 8.5 log fluorescence intensity. For “CAGCATAGGACTTCTTCACTGAAGCAATTGATAACCGTCTTGATTCGCTTGACGCTGCTG”, the binding signal was 8.32 log fluorescence intensity. “GGAAAAAGGCCCAGGGTAACACCGGAAGTGGGGTTAGTCTTGATTCGCTTGACGCTGCTG” was tested, and the binding signal was 12 log fluorescence intensity. For “GATTAATTTCTGCCCTTATTCGCACGTGCAATAACAGTCTTGATTCGCTTGACGCTGCTG”, the binding signal was 8.3 log fluorescence intensity. With “CGGAAGTGTCGTAAACGTCGTATATCCGGTTCTTCTGTCTTGATTCGCTTGACGCTGCTG” the binding signal was 11.8 log fluorescence intensity. With “CGGCAGTGTCGTAAACGTCGGATATCCGGTTCTTCTGTCTTGATTCGCTTGACGCTGCTG” the binding signal was 11.7 log fluorescence intensity. With “TAAAGGGAAGACGGTTGTGGTAGTTCCGGGCATTAAGTCTTGATTCGCTTGACGCTGCTG” the binding signal was 8.59 log fluorescence intensity. With “GCTGCTGCGGTGCATAACCCACCGGATGTGACCCCGGTCTTGATTCGCTTGACGCTGCTG” the binding signal was 10.4 log fluorescence intensity. For “GCTGCTGCGGTGCATACCCCACCAGATGTGACCCCGGTCTTGATTCGCTTGACGCTGCTG”, the binding signal was 8.36 log fluorescence intensity. For “AATTAATTTCTGCCCTTATTCGCACGTGCCATAACAGTCTTGATTCGCTTGACGCTGCTG”, the binding signal was 8.33 log fluorescence intensity. “GGGAAGTGTCGTAAACGTCGGATATCCGGTTCTTCTGTCTTGATTCGCTTGACGCTGCTG” was tested, and the binding signal was 11.9 log fluorescence intensity. For “GGGTATAGGATCCCATCCAACACACGTGTTAAAATGGTCTTGATTCGCTTGACGCTGCTG”, the binding signal was 8.44 log fluorescence intensity. For “CGGAAGTGTCGTAAACGGCGGATATCCGGTTCTTCTGTCTTGATTCGCTTGACGCTGCTG”, the binding signal was 12.4 log fluorescence intensity. In the case of “TCCGCCTACCAGCTCCACCCACTTCAGGCCTTGTAGGTCTTGATTCGCTTGACGCTGCTG”, the binding signal was 8.47 log fluorescence intensity. With “GGAAAAAGGCCAAGGGTAACACCGGAAGTGGGCTTAGTCTTGATTCGCTTGACGCTGCTG” the binding signal was 12 log fluorescence intensity. “GGAAAAAGGCCCAGGGTGACACCGGAAGTGGGCTTAGTCTTGATTCGCTTGACGCTGCTG” was tested, and the binding signal was 11.8 log fluorescence intensity. For “CGGAAGTGTCGTAAACGTCGGATATCCGGTTATTCTGTCTTGATTCGCTTGACGCTGCTG”, the binding signal was 12.1 log fluorescence intensity. With “GCTGCTGCGGTGCATACCCCACCGGATGTGACCCCTGTCTTGATTCGCTTGACGCTGCTG” the binding signal was 10.1 log fluorescence intensity. “CAGAATAGGACTTCTTCCCTGAAGCAATTGATAACCGTCTTGATTCGCTTGACGCTGCTG” was tested, and the binding signal was 8.33 log fluorescence intensity. With “GGAAAAACGCCCAGGGTAACACCGGAAGTGGGCTTAGTCTTGATTCGCTTGACGCTGCTG” the binding signal was 12.1 log fluorescence intensity. “TCCGGCTAACAGCTCCACCCACTTCAGGCCTTGTAGGTCTTGATTCGCTTGACGCTGCTG” was tested, and the binding signal was 8.32 log fluorescence intensity. “GTGTATAGGAACCCATCCAACACACGTGTTAAAATGGTCTTGATTCGCTTGACGCTGCTG” was tested, and the binding signal was 8.33 log fluorescence intensity. With “CAGCATAGGACTTCTTCCCTGAAGGAATTGATAACCGTCTTGATTCGCTTGACGCTGCTG” the binding signal was 8.32 log fluorescence intensity. In the case of “AGAAAAAGGCCCAGGGTAACACCGGAAGTGGGCTTAGTCTTGATTCGCTTGACGCTGCTG”, the binding signal was 11.9 log fluorescence intensity. “GGAAAAAGGCCCAGGGAAACACCGGAAGTGGGCTTAGTCTTGATTCGCTTGACGCTGCTG” was tested, and the binding signal was 12.3 log fluorescence intensity. With “GGAAAAAGGCCCCGGGTAACACCGGAAGTGGGCTTAGTCTTGATTCGCTTGACGCTGCTG” the binding signal was 12.6 log fluorescence intensity. In the case of “CGGAAGTGTCGTAAACGTCGGATCTCCGGTTCTTCTGTCTTGATTCGCTTGACGCTGCTG”, the binding signal was 8.47 log fluorescence intensity. “CGAAAAAGGCCCAGGGTAACACCGGAAGTGGGCTTAGTCTTGATTCGCTTGACGCTGCTG” was tested, and the binding signal was 12 log fluorescence intensity. In the case of “CGGAAGTGTCGTAAACGTCGGATATCCGGTTCGTCTGTCTTGATTCGCTTGACGCTGCTG”, the binding signal was 11.9 log fluorescence intensity. In the case of “TAAAGGGAAGACGGTTGTGGTAGTTGCGGGTATTAAGTCTTGATTCGCTTGACGCTGCTG”, the binding signal was 8.38 log fluorescence intensity. “TGTCGGGTAAGGGAATGTAGATGACGTGAATGAAAAGTCTTGATTCGCTTGACGCTGCTG” was tested, and the binding signal was 8.36 log fluorescence intensity. “CGGAAGTGTCGTAAACGTCTGATATCCGGTTCTTCTGTCTTGATTCGCTTGACGCTGCTG” was tested, and the binding signal was 11.8 log fluorescence intensity. With “GCTGCTGCGGTGCACACCCCACCGGATGTGACCCCGGTCTTGATTCGCTTGACGCTGCTG” the binding signal was 10.3 log fluorescence intensity. For “CGGAAGTGTCGTAAACGTCGGATATCCGGTTCTTCTGTCTTGATTCGCTTGACGCTGCTG”, the binding signal was 11.9 log fluorescence intensity. In the case of “TACTGACTTATATATGCGAGTGCACATGAATAGACCGTCTTGATTCGCTTGACGCTGCTG”, the binding signal was 8.33 log fluorescence intensity. “TAAAGGGAAGACGGTTGTGGTAGTTCCGGGTATTAGGTCTTGATTCGCTTGACGCTGCTG” was tested, and the binding signal was 8.47 log fluorescence intensity. “GCTGCTACGGTGCATACCCCACCGGATGTGACCCCGGTCTTGATTCGCTTGACGCTGCTG” was tested, and the binding signal was 10.3 log fluorescence intensity. With “GGAAAAAGGCCCAGGGTAACACCTGAAGTGGGCTTAGTCTTGATTCGCTTGACGCTGCTG” the binding signal was 8.36 log fluorescence intensity. With “GGAAAAAGGCCCAGGGTAACGCCGGAAGTGGGCTTAGTCTTGATTCGCTTGACGCTGCTG” the binding signal was 10.7 log fluorescence intensity. In the case of “CTGGGACTTGACCCAACTCTGCCACGTGGGTCGCTTGTCTTGATTCGCTTGACGCTGCTG”, the binding signal was 8.36 log fluorescence intensity. For “TAAAGGGAAGACGGTTGTGGTAGTTACGGGTATTAAGTCTTGATTCGCTTGACGCTGCTG”, the binding signal was 8.37 log fluorescence intensity. In the case of “TCCGGCTACCAGCTTCACCCACTTCAGGCCTTGTAGGTCTTGATTCGCTTGACGCTGCTG”, the binding signal was 8.4 log fluorescence intensity. In the case of “GCTGCTGCGGTGTATACCCCACCGGATGTGACCCCGGTCTTGATTCGCTTGACGCTGCTG”, the binding signal was 10.1 log fluorescence intensity. With “GCTGCTGCGGTGCATACCCCACCGGATGTGACCGCGGTCTTGATTCGCTTGACGCTGCTG” the binding signal was 10.5 log fluorescence intensity. In the case of “GGAAAAAGGCCCAGGGTAACACCGGAAGTGGGCTCAGTCTTGATTCGCTTGACGCTGCTG”, the binding signal was 12 log fluorescence intensity. In the case of “GAAAGGGAAGACGGTTGTGGTAGTTCCGGGTATTAAGTCTTGATTCGCTTGACGCTGCTG”, the binding signal was 8.75 log fluorescence intensity.
